Laboratory results reported in PubChem BioAssay AID1347069 (National Center for Advancing Translational Sciences (NCATS), 2019).
The whole screen tested about 44,000 compounds, of which fewer than 10 were called active. Calls come from the whole dose curve; as a rule, active = well fitted inhibition curve with a large enough effect; inconclusive = small, poorly fitted or top-dose-only effect; inactive = flat fitted curve, though single readings scatter. Only a sample is shown.

target: Tumor susceptibility gene 101 protein (Homo sapiens) (UniProt Q99816); assay: qHTS Validation Assay for Inhibitors of HIV-1 Budding by Blocking the Interaction of PTAP/TSG101: Sytravon Library Screen; details: Fluorescence polarization, FITC-PTAP peptide/Tsg101, 20 min; series mostly up to 115 µM; activity change, negative = inhibition: at the top concentration; note: 0% is about no effect
Text: Stages of the HIV-1 replication cycle, specifically virus assembly and release, provide underexploited targets for the development of novel antiviral inhibitors. The late stages of HIV-1 replication are mediated by the Gag precursor protein, Pr55Gag. Expression of Pr55Gag is both necessary and sufficient for the production of virus-like particles from Gag-expressing cells. The Gag protein hijacks key host proteins involved in endocytic machinery of the host cell to promote endosomal processing and viral budding. The budding process requires a direct interaction between a […] (PTAP) motif in the p6 domain of Gag and the cellular endosomal sorting protein known as Tsg101. In this way, the Gag PTAP motif promotes the host cells to recruit viral particles to the plasma membrane where the new viral particles are released, effectively turning the host cells into viral factories. A fluorescence polarization assay has been developed to quantitatively measure the PTAP-Tsg101 interaction which can be used to screen for inhibitors of this interaction. This assay was run against the NCGC Sytravon Library collection. NIH Molecular Libraries Probe Production Network [MLPCN] NIH Chemical Genomics Center [NCGC] Grant: R03 MH087464-01A1 PI Name: Dr. Eric Freed, NCI
Two uL of the Tsg101 binding domain in buffer (10 mM HEPES pH 7.5; 0.15 M NaCl, 0.01% Tween 20; 3 mM EDTA;0.1 mM TCEP) was dispensed into Greiner black MB 1536-well plates (final concentration 10 uM). Then, 23 nL of compounds or DMSO were delivered to each well using a pin tool. Finally, 2 uL of a FITC-labeled peptide containing the PTAP motif (1) in the same buffer was dispensed (50 nM final concentration) and the binding was allowed to proceed for 20 min. at r.t. Fluorescent polarization was determined using FITC excitation and polarized emission filters on a Perkin Elmer Envision. Assay cut-off (positive/negative criteria): Actives defined by CRC class, <25 µM; Efficacy <60% inhibition. The total fluorescent intensity from S and P channels will be used to flag fluorescent compounds.

Chain of Tumor susceptibility gene 101 protein (Homo sapiens) (Q99816 whole entry, looked up): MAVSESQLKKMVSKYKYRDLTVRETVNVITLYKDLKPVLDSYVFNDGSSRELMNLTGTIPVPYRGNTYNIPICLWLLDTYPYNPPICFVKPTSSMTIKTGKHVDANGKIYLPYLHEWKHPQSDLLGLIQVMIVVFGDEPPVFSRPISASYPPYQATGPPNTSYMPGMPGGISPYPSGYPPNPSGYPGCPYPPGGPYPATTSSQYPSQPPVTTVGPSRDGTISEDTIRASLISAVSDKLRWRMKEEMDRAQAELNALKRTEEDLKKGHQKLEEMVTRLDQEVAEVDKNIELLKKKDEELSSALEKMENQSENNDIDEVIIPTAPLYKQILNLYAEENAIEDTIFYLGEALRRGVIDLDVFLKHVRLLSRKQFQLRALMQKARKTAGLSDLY

Activity change, negative = inhibition, inactive:
COc1ccc(-c2csc(-c3c(N)c(C(=O)c4ccc(OC)c(OC)c4)n4ccccc34)n2)cc1 3.42%
Cc1ccc(C)c(N2CCN(C(c3ccccc3)c3nnc(-c4ccccc4)o3)CC2)c1 (configuration not stated) 0.0723%
Fc1ccc(-c2nn(-c3ccccc3Cl)c3c2cnc2ccccc23)cc1 2.46%
CCOc1ccccc1CNC(=O)c1ccc2c(c1)nc1n2CCC(C)C1 (configuration not stated) -0.0943%
COc1ccccc1OCC(=O)Nc1nnc2n1CCS2 -0.292%
CCOC(=O)c1c(C)oc2ccc(N(C(=O)c3ccncc3)S(=O)(=O)c3ccc(CC)cc3)cc12 1.17%
O=C(CCS(=O)(=O)c1ccccc1)N(Cc1cccnc1)c1nc2c(F)cccc2s1 -1.2%
Cn1c(=O)sc2cc(NS(=O)(=O)c3ccc(C(C)(C)C)cc3)ccc21 -5.39%
COc1ccc2c(CNCCc3ccccc3C)c(C(=O)O)n(Cc3ccccc3C)c2c1 -3.79%
Cc1cc2c(cc1C)C(c1cccc(OC(C)C)c1)CC(=O)N2 (configuration not stated) -1.3%
CCc1nn(CCCC(=O)NCc2ccccc2OC)c(=O)c2cc3occc3n12 -0.0025%
Cc1cccc(NC(=O)c2ccc(F)c(S(=O)(=O)N(C)C3CCCCC3)c2)c1 0.693%
COc1ccc(CCNC(=O)c2ccc3c(c2)nc(C)n3-c2ccc(Br)cc2)cc1OC 0.65%
CCCCn1cc(S(=O)(=O)c2ccc(OCC)cc2)c(=O)c2cc(OC)c(OC)cc21 -6.12%
COc1ccccc1CNc1nc2ccc(Cl)cc2n2cnnc12 -1.28%
Cc1ccccc1CNC(=O)CCc1cn(Cc2ccccc2C)c2ccccc12 10.9%
COc1ccccc1-n1c(-c2ccc(C)cc2)cn2c3c(=O)n(C)c(=O)n(C)c3nc12 -1.18%
CCOC(=O)C1CCCN(C(=O)c2ccc(-n3ccc4ccccc43)s2)C1 (configuration not stated) -0.557%
Cc1cc(C)cc(NC(=O)c2cnc3sc(N4CCCC4)nn3c2=O)c1 -0.768%
COc1cc(NC(=O)CSc2nc3nc(C)c(Cc4ccc(C)cc4)c(C)n3n2)cc(OC)c1OC -13.3%
Cc1oc(C)c2c(=O)cc(-c3ccc4c(c3)OCO4)cc(OC(=O)c3ccc(Cl)cc3)c12 -2.11%
COc1cccc(N=C2SC(C(=O)Nc3cccc(Cl)c3)CC(=O)N2C)c1 (configuration not stated) -1.5%
Cc1ccccc1-c1nc2scc(CCNC(=O)C(=O)Nc3ccc(F)cc3F)n2n1 -0.431%
O=C(CSCc1cnn(-c2ccccc2)c1-n1cccc1)NCc1ccc(Cl)cc1 -1.64%
CCN(CC)S(=O)(=O)c1ccc(C(=O)N=c2sc3cccc(OC)c3n2C)cc1 2.51%
CC(=O)Nc1ccc(NC(=O)c2cc3sccc3n2Cc2ccc(F)cc2)cc1 -6.8%
CC(C)Cn1c(C2CC(=O)N(c3ccccc3Cl)C2)nc2ccccc21 (configuration not stated) 1.31%
CC1=C(C(=O)OCC2CCCCC2)C(c2c(F)cccc2Cl)CC(=O)N1 (configuration not stated) -0.961%
COc1cc(Cl)c(C)cc1NC(=O)CCc1nc2cccnc2n1Cc1cccs1 -0.925%
COc1ccc(-c2nc(Cn3c(=O)cc(C)c4c(C)nn(-c5ccccc5)c43)c(C)o2)cc1OC 1.24%
CCC(=O)N1CCc2cc(Br)cc(S(=O)(=O)Nc3ccc(C)cc3C)c21 -1.22%
CC(C)c1ccc(S(=O)(=O)Nc2ccc(O)c(Sc3nc4ccccc4s3)c2)cc1 -8.58%
Cc1ccc(-c2nn3c(=O)cc(CN4CCN(S(=O)(=O)c5ccc(Cl)cc5)CC4)nc3s2)cc1 -1.06%
NS(=O)(=O)c1ccc(NC(=O)COc2ccc(S(=O)(=O)NC3CCCCC3)cc2)cc1 -1.5%
Cc1ccc(NC(=O)Cc2ccc(NC(=O)N3CCCCc4ccccc43)cc2)cc1 0.025%
CC1CCC(N2CC(=O)N(CCC3=CCCCC3)C(c3ccc(F)cc3)C2=O)CC1 (configuration not stated) -9.66%
CCOc1ccccc1CNC(=O)c1ccc(-n2c(C)cc3c2CCC(C)C3)cc1 (configuration not stated) 1.74%
O=S(=O)(c1ccc(Br)cc1)c1nnn2c1nc(NC1CCCCCC1)c1sccc12 -3.9%
Cc1oc(-c2ccccc2)nc1Cn1c(SCc2cccc(C(F)(F)F)c2)nc2cccnc21 0.507%
CCCCOC(=O)/C(C#N)=C/c1ccc(-c2cccc(C(F)(F)F)c2)o1 8.04%
CCOc1ccccc1C(=O)Nc1ccc(S(=O)(=O)N2CCCCC2c2cccnc2)cc1 (configuration not stated) 1.42%
CN(Cc1ccccc1)c1ncnc2onc(-c3ccc(F)cc3)c12 -1.11%
Cc1cccc(C(C)C)c1NC(=O)C(NS(=O)(=O)c1cccc2nsnc12)c1ccccc1 (configuration not stated) -0.333%
Cc1cccc(Cc2c(C)nc3nc(SCc4ccccc4Cl)nn3c2C)c1 0.0529%
Cc1ccc(/C=C(\C#N)C(=O)Nc2cc(C)ccc2C)cc1 -0.172%
COc1ccc(Cn2c(=O)n(-c3ccccc3C)c(=O)c3c4c(sc32)CN(C(C)=O)CC4)cc1 -0.737%
CCOC(=O)c1cc2c(=O)n3ccccc3nc2n(CC2CCCO2)c1=NC(=O)c1ccccc1F (configuration not stated) 0.0852%
